Assay outcomes as filed in PubChem.
A selection: hits, their analogues and other compounds. The true share with any hit is near 4.8%.
ATXN2 expr inh: inhibitors of ATXN2 expression | HEK-293 ATXN2-luciferase reporter, luminescence, 24 h | Potency, µM (series often up to 57 µM), for the others: at the top dose activity change, negative = inhibition, actives largely listed as inhibitors | AID 1745845 | actives 0.72% (n = 360,000); note: potency is the fitted concentration of half-maximal effect; % is set by controls: 0 for no effect and ±100 for the full control effect; nearly all actives have a fitted effect of over 55% in size
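ATXN2-luciferase reporter cells (luciferase flanked by upstream and downstream ATXN2 gene portions) were treated 24 h at 37 °C with compounds at up to 57 uM. SteadyGlo luminescence gave expression; GF-AFC fluorescence gave viability.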
IL-1B inflam inh: inflammasome signaling inhibition, IL-1 beta readout; actives 4.7% (n = 360,000); AID 743279; activity change, % at 57.5 µM; THP-1 LPS/ATP IL-1B secretion, AlphaLISA, 16 h; stronger effect = lower value; in the data active = activity change below about -50%; inconclusive = mostly about -30% to -49%; note: % is set by controls: 0 for no effect and ±100 for the full control effect
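Secreted IL-1B measured by AlphaLISA bead assay after 16 h compound exposure of THP-1 cells; compounds (final up to 57.5 uM) added 1 h before LPS (250 ng/mL) and ATP (1.25 mM) stimulation; lower signal means less secretion.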
USP1-UAF1 inh: blocks the human USP1/UAF1 deubiquitinase complex; O94782; recombinant USP1/UAF1, Ub-Rhodamine cleavage fluorescence; Potency, µM (highest dose often 57.1 µM), for the others: at the highest dose activity change, negative = inhibition, hits mostly inhibitors; actives 0.23% (n = 390,000); note: potency is the fitted concentration of half-maximal effect; % is set by controls: 0 for no effect and ±100 for the full control effect; nearly all actives have a fitted effect of over 60% in size
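USP1/UAF1 complex (1 nM) preincubated 15 min at room temperature with compound, then Ub-Rho substrate (150 nM final) added. Kinetic fluorescence at 480/540 nm over 6 reads at 60 s intervals; 50 mM HEPES pH 7.8, 0.5 mM EDTA, 0.1 mg/ml BSA, 1 mM TCEP, 0.01% Tween-20.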
USP2a inh: inhibitors of human ubiquitin-specific protease USP2a; O75604; USP2 core, Ub-CHOP2 coupled fluorogenic reporter, 485/531; Potency, µM (highest dose often 38.3 µM), inactives show top-dose activity change, negative = inhibition, actives largely listed as inhibitors; actives 0.01% (n = 330,000); AID 463254;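 note: potency is the fitted concentration of half-maximal effect; plate controls were DMSO wells for no effect and full inhibition by NEM control for full effect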
Target sequence (O75604 whole entry, looked up): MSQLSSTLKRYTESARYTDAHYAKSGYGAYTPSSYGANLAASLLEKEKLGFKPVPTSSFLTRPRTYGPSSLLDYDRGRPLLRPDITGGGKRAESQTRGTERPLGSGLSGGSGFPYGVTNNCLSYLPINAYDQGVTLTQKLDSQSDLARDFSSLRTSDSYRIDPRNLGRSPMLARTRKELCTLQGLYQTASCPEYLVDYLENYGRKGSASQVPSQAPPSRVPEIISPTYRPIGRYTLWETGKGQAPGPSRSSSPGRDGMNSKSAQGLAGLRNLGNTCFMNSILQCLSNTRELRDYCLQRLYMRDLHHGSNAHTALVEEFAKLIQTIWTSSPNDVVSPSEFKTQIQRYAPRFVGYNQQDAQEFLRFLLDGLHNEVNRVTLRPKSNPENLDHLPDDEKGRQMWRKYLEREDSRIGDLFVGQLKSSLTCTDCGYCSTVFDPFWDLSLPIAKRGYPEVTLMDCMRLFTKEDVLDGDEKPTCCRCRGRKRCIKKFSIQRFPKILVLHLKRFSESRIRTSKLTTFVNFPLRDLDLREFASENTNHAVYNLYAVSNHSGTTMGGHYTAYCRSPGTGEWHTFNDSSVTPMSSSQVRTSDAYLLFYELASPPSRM
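Deubiquitinase activity read as fluorescence (485/531 nm) after Ub-CHOP2 cleavage activates the enterokinase reporter on its substrate; USP2 core 10nM, Ub-CHOP2 and substrate 25nM each, 30min compound preincubation then 60min RT; data normalized to NEM, curves fitted.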
S2 tox: viability counter-screen for ATXN expression inhibitors; S2 cells (HEK-293 line with an ATXN2-luciferase reporter) viability, CellTiter-Fluor protease fluorescence, 24 h; Potency, µM (highest dose often 56.7 µM), usual class: cytotoxic; actives 0.49% (n = 400,000); note: potency is the fitted concentration of half-maximal effect; nearly all actives have a fitted effect of over 40% in size
* marks the source's active call; other numbers are inactive results; i = inactive; ? = inconclusive; · = no result given; ! = a repeat was not active; [ ] = remark or other dose. Unless noted, calls come from the whole dose curve; as a rule, active = well fitted curve in the direction sought with a large enough effect; inconclusive = small, poorly fitted or top-dose-only effect, or another doubt; inactive = no such curve, though single readings can be large; an effect the other way counts as inactive or inconclusive.

SMILES	ATXN2 expr inh	IL-1B inflam inh	USP1-UAF1 inh	USP2a inh	S2 tox
CCc1nc2c(OCCC3CCCCC3)cccn2c1N(C)C(=O)c1ccncc1	-18%	20	·	·	i
CC(=O)c1ccccc1C(=O)N1CCCC(C(=O)c2ccc(C(F)(F)F)cc2)C1 (stereo not given)	4%	16	-27%	2%	i
CCS(=O)(=O)c1ncc(N(Cc2cccc(F)c2)Cc2ccco2)c(C(=O)Nc2ccccc2Cl)n1	3%	·	-3%	·	i
C[C@@H]1[C@H](C)CC[C@@]2(C(=O)O)CC[C@]3(C)C(=CC[C@H]4[C@@]5(C)CC[C@@H](O)C(C)(C)[C@@H]5CC[C@@]43C)[C@@H]12	·	·	·	·	i
Clc1ccccc1-c1nnc(CNC2CC2)o1	18%	-29	-1%	0%	i
C=CCn1c(=O)c2c3c(sc2n2c(Nc4ccc(OC)cc4)nnc12)CCCC3	-1%	-71*	-13%	1%	i
O=C(Nc1ccc(Cl)cc1)C1Cc2c(-c3ccc(Cl)cc3)ccnc2O1 (stereo not given)	?	-11	·	·	i
COc1ccc(CCC(=O)NCc2nc3cccnc3n2Cc2cccc(OC)c2)cc1	·	·	6%	·	·
COc1ccc(NC(=O)N2CCN(c3nc(-c4cccc(OC)c4)cs3)CC2)cc1	22µM*	-93*	-14%	1%	?
CCOC(=O)CSc1nc(C)cc(C)c1C#N	6%	14	9%	-6%	i
CN(CCc1cn[nH]c1)Cc1nc(C(c2ccccc2)c2ccccc2)no1	-9%	-3	-13%	2%	i
Cc1ccc2oc(C(=O)NCc3ncc(C)[nH]3)c(C)c2c1	4%	-10	-18%	2%	i
Nc1c(C(=O)Nc2nc3ccccc3s2)sc2nc(-c3cccs3)ccc12	?	-114*	-23%	2%	i
CCC1(C2CCN(C(=O)c3ccccc3Cl)CC2)NC(=O)N(CCc2scnc2C)C1=O (stereo not given)	·	·	·	·	i
CC(=O)c1ccc(OCc2nnn(CC(=O)O)c2-c2ccccc2)cc1	15%	-69*	·	·	i
Cc1ccc(S(=O)(=O)Nc2cc(Cl)c(O)c3ncccc23)cc1	11µM*	50	-26%	1%	i
Cc1ccc(C)c(Cn2c3ccccc3c3cnn(CC(=O)NCCN4CCOCC4)c(=O)c32)c1	-17%	-25	-10%	1%	i
Cc1ccc2[nH]cc(CCNC(=O)c3cccs3)c2c1	-8%	-75*	1%	0%	i
C(=N\Nc1ncnc2nc[nH]c12)/c1cccs1	17%	-74*	-5%	9%	i
CCNC(=O)c1sc2ncnc(NCCCN3CCOCC3)c2c1C	·	·	·	·	i
COC(=O)[C@@]12C[C@@H](CC(=O)NCCC(C)C)C(=O)N(Cc3ccc4c(c3)OCO4)C1=CCC(C)(C)C2	·	-55*	·	·	·
Cc1nc2c(OCc3ccc(OC(F)F)cc3)cccn2c1N(C)C(=O)CCC1CCCC1	?	-58*	·	·	·
O=C1N=C(N2CCN(c3ccccc3)CC2)S/C1=C/c1cccs1	4%[11.3 µM]	-58*	?	0%	i
COc1ccc(Nc2cc(C)c3cc(NC(=O)c4cc(OC)cc(OC)c4)ccc3n2)cc1	?	·	-25%	·	·
CN(C)CCN(C(=O)c1cccc(Cl)c1)c1nc2c(Cl)cccc2s1	-9%	0	-20%	2%	i
SMILES	ATXN2 expr inh	IL-1B inflam inh	USP1-UAF1 inh	USP2a inh	S2 tox
CCCCCCN1C[C@H](n2cc(-c3ccc(F)cc3)nn2)[C@@H](O)C[C@@H]1c1ccccc1	1%	12	-4%	·	i
COc1ccc(-c2noc(C3CCCN(C(=O)c4ccc(F)cc4)C3)n2)cc1 (stereo not given)	-26%	?	-8%	3%	i
COc1ccc(CC2=CC(=O)c3ccccc3C2=O)cc1	·	-98*	?	-1%	?
Fc1ccc(-c2nnc3ccc(N4CCc5ccccc5C4)nn23)cc1	32µM*	-89*	-31%	4%	·
CCCn1nc([N+](=O)[O-])c(C(C#N)c2nc3ccccc3s2)c(Cl)c1=O (stereo not given)	-1%	-102*	?	-10%	i
CC(=O)Nc1ccc(S(=O)(=O)N(C)CC(=O)OCC(=O)c2ccc[nH]2)cc1	1%	3	-2%	1%	i
O=C(Nc1cccc(Cl)c1)OC1CCCCc2cccnc21 (stereo not given)	-27%	-80*	-20%	8%	i
O=S(=O)(Nc1cccc2cccnc12)c1ccccc1	8.9µM*	-104*	-2%	2%	?
CCOC(=O)C1=C(COC(=O)/C=C/c2ccc(OC)cc2OC)NC(=O)NC1C (stereo not given)	1%	?	-21%	-1%	i
CCCCN(C=O)c1c(CC)nc2c(OCCC)cccn12	-7%	34	·	·	i
O=C(Nc1csc(Cc2c(Cl)cccc2Cl)n1)NN1CCOCC1	2%	-84*	-5%	-1%	i
O=C(NCC(=O)N1CCN(c2ccccc2)CC1)c1ccc(Br)o1	0%	-2	-15%	1%	i
Cc1cc(C)c2c(N)c(C(=O)C(C)(C)C)sc2n1	7%[11.3 µM]	13	-9%	1%	·
Cc1nc(N)nc(N)c1-c1ccc(Cl)c(Cl)c1	7.9µM*!	-11	-17%	·	i
Cc1ccc(Cl)cc1N1CCN(C(=O)CCS(=O)(=O)c2ccc3c(c2)NC(=O)CO3)CC1	?	-53*	-12%	3%	i
OC(CNCC(c1ccc(Cl)cc1Cl)c1c[nH]c2ccccc12)c1ccccc1 (stereo not given)	?	-103*	-23%	-1%	?
CCCCCCN1C[C@H](O)[C@@H](n2cc(-c3ccc(F)cc3)nn2)C[C@@H]1c1ccccc1	-33%	-20	-12%	·	18µM*
CCOCCOC(=O)c1[nH]c2c(c1C)C(=O)CC(c1ccc(OC)c(OC)c1)C2 (stereo not given)	-18%	-26	2%	-3%	i
CCCCCCCCNC(=S)NCCN1CCCCC1	·	-62*	4%	0%	25µM*
CN(CC(=O)Nc1ccc(Cl)cc1)C(=O)c1ccc(-n2cncn2)c([N+](=O)[O-])c1	-13%	-5	1%	1%	i
CCN(CC)c1ccc2nc3ccccc3[n+](CC)c2c1	?	-101*	-24%	?	8.9µM*
